Data published in PubChem BioAssay AID1159580 (chemical genetic matrix, 2015).
“And” between values parts separate entries of the source, which are not always exact repeats. Equal values may be shown once. Screen size: about 5,500 compounds; about 2,000 (36%) were called active. Not shown: some 18% with an inconclusive outcome. Cut-off read from the data, not from the text of the source: active = normalized growth mostly below about 0.91 (no sharp cut-off); inconclusive = no clear call, values can overlap the other calls; inactive = mostly above about 0.92. The list shows a part of the results.

Assay: chemical genetic growth profiling, strain panel (AID 1159580);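 note: tested at 20 µM; growth read once vehicle control cultures reached saturation at 30 °C; 1 = growth at the plate median or of vehicle wells; lower values mean less growth of the strain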
Details: S. cerevisiae deletion strains, growth OD

Measured: normalized growth

COc1ccc(C(=O)N2CCCC2=O)cc1
inactive: locus YAL013W, strain DEP1, hits give low values 0.971 | locus YAL021C, strain ccr4, hits give low values 0.981 | locus YAL026C, strain drs2, hits give low values 0.976 | locus YAL030W, strain snc1, hits give low values 0.956 | locus YAL040C, strain CLN3, hits give low values 1.01 | locus YBL061C, strain skt5, hits give low values 0.962 | locus YBR009C, strain hhf1, hits give low values 0.969 | locus YBR021W, strain FUR4, hits give low values 1.05 | locus YBR023C, strain chs3, hits give low values 0.967 | locus YBR171W, strain sec66, hits give low values 0.96 | locus YBR229C, strain ROT2, hits give low values 0.953 | locus YBR231C, strain swc5, hits give low values 0.967 | locus YBR279W, strain paf1, hits give low values 0.987 | locus YCL011C, strain gbp2, hits give low values 0.946 | locus YCL016C, strain dcc1, hits give low values 0.976 | locus YCL029C, strain bik1, hits give low values 0.983 | locus YCL061C, strain MRC1, hits give low values 0.974 | locus YCL069W, strain vba3, hits give low values 0.985 | locus YCR088W, strain abp1, hits give low values 0.981 | locus YDL005C, strain med2, hits give low values 0.974 | locus YDL035C, strain GPR1, hits give low values 0.984 | locus YDL040C, strain nat1, hits give low values 0.984 | locus YDL074C, strain BRE1, hits give low values 0.961 | locus YDL101C, strain DUN1, hits give low values 0.952 | locus YDL134C, strain PPH21, hits give low values 0.993 | locus YDL185W, strain tfp1, hits give low values 0.964 | locus YDL192W, strain arf1, hits give low values 0.983 | locus YDR001C, strain nth1, hits give low values 0.97 | locus YDR069C, strain doa4, hits give low values 0.968 | locus YDR101C, strain arx1, hits give low values 0.989 | locus YDR137W, strain rgp1, hits give low values 0.967 | locus YDR150W, strain NUM1, hits give low values 0.968 | locus YDR159W, strain sac3, hits give low values 0.968 | locus YDR162C, strain NBP2, hits give low values 0.968 | locus YDR195W, strain ref2 1 | locus YDR297W, strain sur2, hits give low values 0.967 | locus YDR318W, strain mcm21, hits give low values 0.996 | locus YDR334W, strain swr1, hits give low values 0.939 | locus YDR335W, strain msn5, hits give low values 0.975 | locus YDR388W, hits give low values 0.999 | locus YDR392W, strain spt3, hits give low values 0.929 | locus YDR502C, strain sam2, hits give low values 0.995 | locus YEL003W, strain gim4, hits give low values 0.981 | locus YEL037C, strain rad23, hits give low values 0.979 | locus YEL061C, strain CIN8 (second series), hits give low values 0.971 | locus YEL061C, strain CIN8, hits give low values 0.983 | locus YER002W, strain NOP16, hits give low values 1 | locus YER015W, strain faa2, hits give low values 0.979 | locus YER016W, strain bim1, hits give low values 0.984 | locus YER110C, hits give low values 0.985 | locus YER111C, strain swi4, hits give low values 0.978 | locus YER155C, strain BEM2 (second series), hits give low values 0.974 | locus YER155C, strain BEM2, hits give low values 0.995 | locus YER167W, strain BCK2, hits give low values 0.983 | locus YFR010W, strain ubp6, hits give low values 0.962 | locus YGL078C, strain dbp3, hits give low values 0.985 | locus YGL086W, strain mad1, hits give low values 0.987 | locus YGL167C, strain pmr1, hits give low values 0.96 | locus YGL173C, strain kem1, hits give low values 0.961 | locus YGL227W, strain vid30, hits give low values 0.971 | locus YGL240W, strain doc1, hits give low values 0.992 | locus YGL248W, strain PDE1, hits give low values 0.977 | locus YGL253W, strain hxk2, hits give low values 0.976 | locus YGR078C, strain PAC10, hits give low values 0.973 and 1 | locus YGR135W, strain pre9, hits give low values 0.981 | locus YGR229C, strain SMI1, hits give low values 0.994 and 1.02 | locus YGR252W, strain gcn5, hits give low values 1.05 | locus YHR013C, strain ard1, hits give low values 0.962 | locus YHR027C, strain rpn1, hits give low values 0.956 | locus YHR030C, strain SLT2, hits give low values 0.992 | locus YHR079C, strain IRE1 (second series), hits give low values 0.991 | locus YHR094C, strain hxt1, hits give low values 0.991 | locus YHR129C, strain ARP1, hits give low values 0.992 | locus YHR142W, strain chs7, hits give low values 0.91 | locus YHR200W, strain rpn10, hits give low values 0.989 | locus YIL066C, strain RNR3, hits give low values 0.986 | locus YIL073C, strain SPO22, hits give low values 1.01 | locus YIL125W, strain kgd1, hits give low values 0.992 | locus YIR030C, strain dcg1, hits give low values 0.981 | locus YJL092W, strain hpr5, hits give low values 0.975 | locus YJL095W, strain BCK1 (second series), hits give low values 0.973 | locus YJL095W, strain BCK1, hits give low values 1 | locus YJL115W, strain asf1, hits give low values 0.957 | locus YJL129C, strain trk1, hits give low values 1.01 | locus YJL134W, strain LCB3, hits give low values 0.977 | locus YJL154C, strain vps35, hits give low values 0.975 | locus YJL164C, strain tpk1, hits give low values 0.985 | locus YJL166W, strain qcr8, hits give low values 0.945 | locus YJL168C, strain set2, hits give low values 0.992 | locus YJL187C, strain SWE1 (second series), hits give low values 0.98 | locus YJL187C, strain SWE1, hits give low values 0.975 | locus YJR043C, strain POL32, hits give low values 1
